Screening data from PubChem.
In the library only some 8.3% were active in any assay of this set; here they are far more common.
HCV inh: qHTS Assay for Inhibitors of Hepatitis C Virus (HCV) | 340,000 tested, 3.4% active | Huh7.5.1 HCVcc-Cre infection, luciferase reporter, 44 h | Potency, µM (doses to about 41.8 µM), hits mostly inhibitors
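Seed cells (1,000/well) for 4 h; treat with compound and infect with HCVcc-Cre, moi about 0.5. Incubate 44 h, then detect luciferase activity.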
Lassa entry inh: qHTS for Inhibitors of binding or entry into cells for Lassa Virus. Lassa virus pseudotype entry inhibition, cell reporter. Potency, µM (top dose mostly 37.9 µM), actives largely listed as inhibitors. 300,000 tested, 1.2% active. AID 540256, 2011; calls by dose curve; tested in HEK293 cells; also: nearly all actives have a fitted effect of over 50% in size
FMDV inh: High Throughput Screening for Foot and Mouth Disease Virus Antivirals; FMDV antiviral cell-based qHTS; Potency, µM (top dose mostly 57.9 µM), hits mostly inhibitors; 410,000 tested, 1.2% active; AID 1159524, 2015; calls by dose curve; tested in HEK293T cells; also: read-out not given here; nearly all actives have a fitted effect of over 45% in size
HCMV inh: qHTS Assay for inhibitors of the human cytomegalovirus (HCMV) | HFF cells, HCMV-luciferase reporter, 72 h; stronger effect = lower value | activity change, negative = inhibition, % at 57.5 µM | 410,000 tested, 4.5% active | AID 1259415, 2018; in the data active = activity change below about -60%; inconclusive = no clear call, values can overlap the other calls; inactive = above about -39%
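Compounds were evaluated in HFFs infected with an HCMV luciferase reporter virus (MOI 1 PFU/cell). Luciferase in lysates collected 72 h post infection served as the replication measure.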
MARV entry inh: qHTS for inhibitors of binding or entry into cells for Marburg Virus. Marburg virus pseudotyped entry inhibition, cell reporter. 300,000 tested, 1.8% active. Potency, µM (series often up to 37.8 µM), most hits filed as inhibitors; calls by dose curve; tested in HEK293 cells
FBPA Giardia inh: qHTS Assay for Inhibitors of Fructose-1,6-bisphosphate Aldolase from Giardia Lamblia | AID 2451, 2010 | 290,000 tested, 0.71% active | Potency, µM (top dose mostly 59.6 µM), hits mostly inhibitors | A8B2U2 | purified Giardia FBPA; also: nearly all actives have a fitted effect of over 55% in size
Target sequence (A8B2U2 whole entry, looked up): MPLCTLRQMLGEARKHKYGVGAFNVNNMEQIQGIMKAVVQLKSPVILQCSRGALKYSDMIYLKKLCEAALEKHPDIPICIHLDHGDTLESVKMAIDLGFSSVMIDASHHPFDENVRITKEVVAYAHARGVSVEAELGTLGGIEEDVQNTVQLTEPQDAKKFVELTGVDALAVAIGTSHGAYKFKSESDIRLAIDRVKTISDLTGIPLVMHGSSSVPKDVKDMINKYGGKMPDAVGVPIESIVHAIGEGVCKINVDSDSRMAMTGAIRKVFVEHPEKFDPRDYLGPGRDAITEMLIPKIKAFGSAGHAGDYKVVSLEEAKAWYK
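Giardia FBPA (40 nM reagent) was preincubated 10 min at RT with compound (up to 57.5 uM final), then substrate plus GAPDH/TPI/NAD/arsenate coupling system with diaphorase/resazurin was added; resorufin fluorescence (525/598 nm) was read after 20 min.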
Numbers stand for hits; – = inactive; ? = inconclusive; · = no result shown; ! = not confirmed by another sample; [ ] = remark or other dose. Unless noted, calls follow the shape of the dose curve; as a rule, active = well fitted curve in the direction sought with a large enough effect; inconclusive = small, poorly fitted or top-dose-only effect, or another doubt; inactive = no such curve, though single readings can be large; an effect the other way counts as inactive or inconclusive.

SMILES	HCV inh	Lassa entry inh	FMDV inh	HCMV inh	MARV entry inh	FBPA Giardia inh
CCc1cc(=O)oc2c3c(cc(OCC(=O)Nc4cccnc4)c12)OC(C)(C)CC3	10µM	·	–	–	·	–
O=C(/C=C/c1cn(-c2ccccc2)nc1-c1cccnc1)c1ccco1	?	10µM	14µM	-99	?	–
CN(CC(=O)Nc1ccc(Cl)c(C(F)(F)F)c1)C(=O)c1ccc(S(=O)(=O)N2CCOCC2)cc1	–	·	–	–	·	·
CNc1nc(SCC(=O)Nc2ccc(Cl)c(Cl)c2)nc(N2CCOCC2)n1	?	·	–	?	·	–
Cc1cccc(NC(=O)c2ccc(Cl)c(S(=O)(=O)N3CCCC3)c2)n1	–	–	–	–	?	·
C=CCNC(=S)N/N=C/c1ccc(-c2ccc(OC)cc2)o1	?	1.8µM	14µM	–	?	–
CN(C)/C=N/c1ncc(C(=O)c2ccc(-c3ccccc3)cc2)s1	11µM	?	–	?	?	–
O=S(=O)(c1ccc(NC(=S)NCc2ccco2)cc1)N1CCCC1	–	–	–	–	–	–
Cc1ccc(C(=O)Nc2cccc(C(=O)OCc3cc(=O)n4c5c(sc4n3)CCCC5)c2)cc1	·	–	–	-88.2	·	·
COC1C=CC=C(C)C(=O)NC2=CC(=O)C(N)=C(CC(C)CC(OC)C(O)C(C)C=C(C)C1OC(N)=O)C2=O (centres undefined)	?	0.45µM	10µM	-98	0.2µM	·
N#CCSc1nc(Nc2ccc3c(c2)OCO3)c2ccccc2n1	8.9µM	–	22µM	-63	?	–
COc1ccc(C(=O)NCCc2csc(-c3ccc(Cl)cc3)n2)cc1	·	–	–	?	·	·
Cc1ccccc1NC(=S)NCCSc1ccc(Cl)cc1	?	?	–	-64	?	–
COc1ccc(CCNC(=O)c2cc(C3CC3)nc3c2cnn3C(C)C)cc1	10µM	·	–	–	·	·
Cc1noc(C)c1CSc1nc2ccccc2[nH]1	–	–	–	–	–	–
Cc1ccc(-c2nnc(SCC(=O)NC3CCCC3)nc2-c2ccc(C)cc2)cc1	·	–	–	–	·	·
CN(C)S(=O)(=O)c1cccc(NC(=O)CCc2nc3sc4c(c3c(=O)[nH]2)CCCC4)c1	?	·	?	-67	·	·
COc1ccc(C(C(=O)NC2CCCC2)N(C(=O)c2ccco2)c2cc3c(cc2C(C)=O)OCO3)cc1OC (centres undefined)	–	–	–	–	–	–
COc1ccc(-c2nc3c(c4c2C[C@H](c2ccccc2)OC4)CN(S(=O)(=O)c2ccc(C)cc2)CC3)c(C)c1	·	?	·	·	?	–[12.9 µM]
Cc1cc(C)c(C#N)c(SCS(=O)Cc2ccccc2)n1 (centres undefined)	?	–	·	–	–	–
COc1ccc(C(=O)Nc2nnc(SCc3cc(=O)c4cc(C)cc(C)c4[nH]3)s2)cc1	·	–	–	–	·	·
CCCOc1nc2c(c(=O)n(C)c(=O)n2C)n1Cc1cccc2ccccc12	?	–	·	-91	?	–
O=C(O)c1ccc(/C=N/NC(=O)C2CC2(c2ccccc2)c2ccccc2)cc1 (centres undefined)	·	·	·	–	·	–
CN1C=C/C(=C\c2cc[n+](C)c3ccccc23)c2ccccc21	4.5µM	·	18µM	-100	·	?
Cc1ccc(CS(=O)(=O)c2ncc(Cl)c(C(=O)Nc3nnc(C(C)C)s3)n2)cc1	?	?	11µM	-98	?	–
SMILES	HCV inh	Lassa entry inh	FMDV inh	HCMV inh	MARV entry inh	FBPA Giardia inh
CC(=O)NC1=C(C#N)C(c2ccccc2)c2c(ccc3ccccc23)O1 (centres undefined)	?	?	–	–	10µM	–
CN1CCc2cc(Cl)c(O)cc2[C@@H](c2ccccc2)C1	–	–	1.26µM!	-64.6	–	–
CON	·	·	–	·	·	?
COc1ccc(C(C(=O)NC2CCCCC2)N(C(=O)CCl)c2ccc(Cl)cc2)cc1 (centres undefined)	0.56µM	?	16µM	-101	?	–
CC(C)c1ccc(OCC(=O)NC2CC(C)(C)NC(C)(C)C2)c(Br)c1	11µM	·	–	–	·	·
Cc1ccc(CNc2ncnc3c2nc2n3CCCC2)cc1	·	–	–	–	·	·
CCCCCCCCCCCCC/C=C/[C@@H](O)C(CO)NC(C)=O (some centres undefined)	·	·	·	·	·	–
COc1ccc(C)cc1NC(=O)CSc1ccc(-c2sc(C)nc2C)nn1	10µM	?	–	–	–	–
COc1ccc(-c2csc(Nc3ncccc3C)n2)cc1	?	?	–	–	?	–
C=CCNC(=S)NNC(=O)c1ccncc1	–	·	–	-64	·	?
O=C(Nc1ccc(C(=O)OC[C@@H]2CCCN3CCCC[C@H]23)cc1)c1cccc(Br)c1	11.2µM	–	–	–	9.2µM	–
Fc1cccc(CN(C2=NCCN2)c2c(Cl)cccc2Cl)c1	?	·	–	-63	·	·
COc1ccc([C@H]2C[C@H](n3cc(-c4ccc(F)cc4)nn3)[C@@H](O)CN2Cc2cccs2)cc1	·	·	–	–	?	·
CNC(=S)N1N=C(c2ccc(Br)cc2)CC1c1ccc(OC)cc1 (centres undefined)	10µM	?	–	–	?	?
CCOc1ccc2oc(=O)cc(CN3CCN(c4cc(C)ccc4C)CC3)c2c1	·	–	–	–	–	·
CC(C)OC(=O)C1CC(C)(O)C(=O)C(C(=O)OC(C)C)C1c1ccc([N+](=O)[O-])cc1 (centres undefined)	–	–	?	-64	?	–
Cc1cccc2nc(-c3cccc(NS(=O)(=O)c4ccccc4)c3)cn12	·	–	–	–	–	·
CNS(=O)(=O)c1cc(N(C)S(=O)(=O)c2ccc(C)cc2)c(C)cc1C	–	–	–	?	?	–
NS(=O)(=O)c1ccc(N/N=C/c2ccccc2C(=O)O)c([N+](=O)[O-])c1	–	–	–	–	–	–
COc1ccc(OC)c(Nc2nc(-c3sc(NC(=O)CC(C)C)nc3C)cs2)c1	2.8µM	·	–	?	·	–
CC1(C)CC[C@]2(C(=O)n3ccnc3)CC[C@]3(C)[C@H](C(=O)C=C4[C@@]5(C)C=C(C#N)C(=O)C(C)(C)[C@@H]5CC[C@]43C)[C@@H]2C1	?	2.5µM	1.4µM	-101	2.5µM	·
O=C(O)c1cc(-c2ccccc2)nn1Cc1ccccc1	·	–	–	–	–	·
Cc1ccc(CNC(=O)C2CCN(c3nn4cc(-c5ccc(F)cc5)nc4s3)CC2)cc1	·	–	–	–	·	·
C=CCNC(=O)C(=O)Nc1ccc2c(c1)N(S(=O)(=O)c1cccs1)CCC2	?	8.9µM	–	–	?	·
Cc1cc(C)cc(OCC(=O)OCC(=O)Nc2c(C)n(C)n(-c3ccccc3)c2=O)c1	1µM	–	–	–	–	–
NS(=O)(=O)c1ccc(NCc2cc(Cl)ccc2OCc2ccccc2F)cc1	?	–	?	-61	–	–
